For 97 molecules, Potency results are on record in ChEMBL document CHEMBL1201862, “PubChem BioAssay data set” (2004).

Where “and” joins values, the source holds several entries; their conditions need not be identical. Equal entries are not always repeated. The campaign covered roughly 400,000 compounds. About 2,100 (0.53%) were called active. Inconclusive results (about 14%) are left out. The rule behind the calls is not given here. For the sample, actives were picked, then their nearest neighbours and some compounds at random.

The target of the assay is Ataxin-2 (Homo sapiens) (UniProt Q99700). Nature of the assay: qHTS for Inhibitors of ATXN expression. Type of assay: functional. (Quantitative high-throughput screening tests each substance at several concentrations.)
Chain of Ataxin-2 (Homo sapiens) (Q99700 whole entry): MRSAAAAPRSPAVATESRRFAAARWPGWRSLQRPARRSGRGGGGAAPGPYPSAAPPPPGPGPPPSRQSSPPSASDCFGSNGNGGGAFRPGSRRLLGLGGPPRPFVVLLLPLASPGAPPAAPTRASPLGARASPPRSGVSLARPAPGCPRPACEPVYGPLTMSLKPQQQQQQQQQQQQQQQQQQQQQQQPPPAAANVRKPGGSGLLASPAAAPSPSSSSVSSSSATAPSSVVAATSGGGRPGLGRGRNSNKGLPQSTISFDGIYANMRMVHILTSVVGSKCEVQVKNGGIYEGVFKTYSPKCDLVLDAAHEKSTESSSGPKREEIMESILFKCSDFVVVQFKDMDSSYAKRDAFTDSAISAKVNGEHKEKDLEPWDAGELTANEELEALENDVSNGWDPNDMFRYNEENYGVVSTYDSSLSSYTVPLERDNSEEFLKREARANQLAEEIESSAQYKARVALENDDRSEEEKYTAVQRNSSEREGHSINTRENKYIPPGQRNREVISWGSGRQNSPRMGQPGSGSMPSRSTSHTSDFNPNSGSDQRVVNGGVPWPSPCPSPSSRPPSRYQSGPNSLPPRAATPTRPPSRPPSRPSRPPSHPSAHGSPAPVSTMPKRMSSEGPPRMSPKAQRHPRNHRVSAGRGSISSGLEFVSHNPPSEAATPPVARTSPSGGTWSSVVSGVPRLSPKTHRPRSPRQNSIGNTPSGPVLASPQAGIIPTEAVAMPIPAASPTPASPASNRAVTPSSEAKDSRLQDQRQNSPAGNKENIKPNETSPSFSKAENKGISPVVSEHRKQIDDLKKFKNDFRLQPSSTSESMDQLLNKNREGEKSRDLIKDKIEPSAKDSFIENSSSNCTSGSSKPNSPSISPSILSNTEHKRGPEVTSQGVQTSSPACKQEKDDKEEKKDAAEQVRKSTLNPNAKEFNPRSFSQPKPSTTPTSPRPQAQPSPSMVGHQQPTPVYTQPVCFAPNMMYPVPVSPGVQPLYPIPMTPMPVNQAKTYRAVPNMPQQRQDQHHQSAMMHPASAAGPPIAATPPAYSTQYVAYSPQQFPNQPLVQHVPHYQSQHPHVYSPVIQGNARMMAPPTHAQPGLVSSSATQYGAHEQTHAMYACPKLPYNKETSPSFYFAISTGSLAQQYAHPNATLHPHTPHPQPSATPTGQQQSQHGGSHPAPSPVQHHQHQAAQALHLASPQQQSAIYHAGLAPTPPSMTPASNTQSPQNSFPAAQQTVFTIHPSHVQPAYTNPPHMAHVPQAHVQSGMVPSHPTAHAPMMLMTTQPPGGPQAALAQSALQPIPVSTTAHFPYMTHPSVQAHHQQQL
For `CC1CCCCN1S(=O)(=O)c1ccc(C(=O)N(CCCN(C)C)c2nc3ccc(Br)cc3s2)cc1` (configuration not stated), the Potency was 39.8 µM (active). The figure for `NC(Cc1ccc(C(F)(F)F)cc1)c1csc(NC(=O)Nc2ccccc2Oc2ccccc2)n1` (configuration not stated) is 39.8 µM (active); for `O=C(Nc1nnc(-c2ccccc2)o1)c1ccc(Cl)cc1` it is 39.8 µM (active); for `O=C(CCCCC(=O)NN=Cc1ccc(Cl)cc1)NN=Cc1ccc(Cl)cc1` it is 39.8 µM (active). Turning to `CCc1cc2c(COC(=O)c3cc(S(=O)(=O)N4CCOCC4)ccc3F)cc(=O)oc2cc1O`, the Potency result is “inactive”. `NC(=O)c1nsc(C(=O)N(Cc2cccnc2)C(C(=O)NC2CCCC2)c2ccc(F)cc2)c1N` (configuration not stated): the Potency result was “inactive”. As for `COC(=O)[C@@]1(Cc2ccc(F)cc2)[C@H]2c3cc(C(=O)N4CCCC4)n(CC4CC4)c3C[C@H]2CN1C(=O)c1ccccc1`, the Potency is 39.8 µM (active).

`Cc1cccc(C)c1NC(=O)Cn1nnc(-c2ccc(N3CCOCC3)cc2)n1`: the Potency was 39.8 µM (active). Turning to `CC1(C)C([N+](=O)[O-])C(c2ccc(F)cc2)NC(c2ccc(F)cc2)C1[N+](=O)[O-]` (configuration not stated), the Potency result was “inactive”.

As to `COc1cc(/C=N/NC(=O)C(=O)NCc2ccco2)ccc1O`, the Potency result is “inactive”.

For `CCCNC1=C(N(C(C)=O)c2cccc(F)c2)C(=O)c2ccccc2C1=O`, the Potency was 31.6 µM (active). In the case of `Cc1c(C)c2cc(Cl)c(O)c(CN3CCN(C)CC3)c2oc1=O` it was “inactive”; in that of `COc1ccc([N+](=O)[O-])cc1NC(=O)C(C)OC(=O)CN1C(=O)C2CC=CCC2C1=O` (configuration not stated), “inactive”; in that of `CC(=O)N(Cc1ccccc1)c1ncc2c(n1)c(=O)c(C#N)c1ccccn12`, “inactive”. `COc1ccccc1C(=O)NCCC(=O)N1CCN(S(=O)(=O)c2cccc(Cl)c2)CC1`: the Potency result is “inactive”. As to `Cc1ccnc(NC(=O)c2cc3c(=O)oc4ccc(C)cc4c3s2)c1`, the Potency was 20 µM (active). The entry for `N#CC1=C(N)OC2=C(CC/C2=C\c2ccccc2Cl)C1c1ccccc1Cl` (configuration not stated) is “inactive”; for `O=C(N/N=C/c1ccc(N2CCOCC2)cc1)c1ccccc1OCCOc1ccccc1` it is “inactive”.

In the case of `CCc1ccc(S(=O)(=O)N2CCN(Cc3ccco3)CC2)cc1`, the Potency entry was “inactive”. In the case of `C=CCN=C(S)Nc1ccc(C)c(S(=O)(=O)N2CCCCC2)c1` it was “inactive”; in that of `O=c1cc(CN2CCOCC2)c2cc(Cl)c(O)cc2o1`, “inactive”; in that of `COc1cccc2[nH]c3c(O)ncnc3c12`, “inactive”. As to `O=C(O)c1cc(/C=C/c2ccc(N3CCOCC3)cc2)nc2ccccc12`, the Potency entry is “inactive”.

For the molecule `CC(C)=CCC/C(C)=C/CNC(=O)C[C@H]1C[C@H](C(=O)N2CCOCC2)[C@@]2(C)c3[nH]c4cc(-c5ccco5)ccc4c3CCN2C1=O`, the Potency was 39.8 µM (active). The entry for `Cc1ccccc1N(CC(=O)NC(C)(C)C)C(=O)CCC(=O)Nc1nccs1` is “inactive”; for `CC1CCN(c2ccc3c(c2)S(=O)(=O)c2ccccc2C3=O)CC1` it is “inactive”. On to `Cc1c(N(C)S(=O)(=O)c2cccc(C(=O)NCc3cccnc3)c2)c(=O)n(-c2ccccc2)n1C`, for which the Potency result is “inactive”. The figure for `CCCCCc1cc(=O)oc2c(C(CCN3CCCC(C)C3)c3ccc(N(C)C)cc3)c(OC)cc(OC)c12` (configuration not stated) is 22.4 µM (active). `Cc1cccc(NC(=O)c2cc(Cl)nc3ccccc23)n1`: the Potency entry is “inactive”.

As to `O=S(=O)(NCCc1ccc(F)cc1)c1cccc2cccnc12`, the Potency entry was “inactive”. Turning to `CCOCCC(=O)Nc1nnc(CCc2ccccc2)s1`, the Potency result is “inactive”.

In the case of `O=C(CSc1ccc(-c2cccs2)nn1)Nc1ccccc1F`, the Potency entry is “inactive”. The entry for `COc1cc(C(=O)NCCNc2nc3ccc(C)cc3cc2C#N)cc(OC)c1OC` is “inactive”; for `C[C@H]1CN([C@@H](C)CO)C(=O)c2cccc(NC(=O)Nc3ccc(C(F)(F)F)cc3)c2O[C@@H]1CN(C)S(=O)(=O)c1ccc(Cl)cc1` it is 25.1 µM (active); for `CCCCN(C)S(=O)(=O)c1ccc(C(=O)Nc2sc3c(c2C(=O)OCC)CCN(C(C)C)C3)cc1` it is “inactive”. In the case of `CC1=CC(C)(C)Nc2ccc(OC(=O)CN3C(=O)c4ccccc4C3=O)cc21` it was 25.1 µM (active); in that of `O=C(CCl)Nc1cccc(Oc2ccccc2)c1`, 8.44 µM (active); in that of `CCOC(=O)c1cc2c(=O)n3ccccc3nc2n(CC(C)C)/c1=N\C(=O)COc1ccc(Cl)cc1`, “inactive”. For the molecule `COc1ccc(C2=CC(c3ccc(F)cc3)n3nnnc3N2)cc1` (configuration not stated), the Potency entry is “inactive”. As for `CCN(CC)c1ccc2c(Cl)c(Br)c(=O)oc2c1`, the Potency result was “inactive”. In the case of `Cc1cs/c(=N\c2cccnc2)n1Cc1ccco1` it was “inactive”. The entry for `Cc1c(Cc2ccccc2)c(=O)oc2c(CN(C)C)c(O)c(Cl)cc12` is “inactive”. As to `COC(=O)c1cscc1S(=O)(=O)Cc1ccccc1`, the Potency result was “inactive”. In the case of `CCCCN(C)S(=O)(=O)c1ccc(C(=O)Nc2sc3c(c2C(N)=O)CC(C)(C)NC3(C)C)cc1`, the Potency entry was “inactive”.

For `CN(Cc1cn(C)nc1-c1ccc(Oc2ccccc2)cc1)Cc1cnc2ccccn12`, the Potency was 35.5 µM (active). The entry for `CN(C)c1ccc(/C=C/C(=O)c2ccc3c(c2)OCO3)cc1` is “inactive”; for `Cc1cccc(/N=C/c2cc(Br)cc(Cl)c2O)c1` it is “inactive”; for `CS(=O)(=O)c1ccc([S+]([O-])CC(=O)OCc2ccccc2)c([N+](=O)[O-])c1` (configuration not stated) it is 26.7 µM (active).

Take `Cc1ccc2c(Cl)cc(Cl)c(OCC(=O)NC(C)(C)C)c2n1`: the Potency entry is “inactive”. In the case of `COc1ccc(OC)c2sc(NC(=O)c3ccc(Cl)s3)nc12` it was “inactive”; in that of `O=C1Nc2cc(C(=O)N3CCC(N4CCCCC4)CC3)ccc2S/C1=C\c1ccccc1`, 39.8 µM (active). Consider `O=S(=O)(Nc1nc2ccccc2nc1Cl)c1ccc(Cl)cc1`, for which the Potency entry is “inactive”. As to `CCOC(=O)CNc1c(-c2ccc(F)cc2)nc2cnccn12`, the Potency result is “inactive”.

`CCN(CC)c1cc(C)c2cc(NC(=O)c3cc(OC)cc(OC)c3)ccc2n1`: the Potency is 35.5 µM (active).

As for `CCN(CC)CCOc1ccc(/C(=C(/Cl)c2ccccc2)c2ccccc2)cc1`, the Potency was 35.5 µM (active) and 17.8 µM (active).

`COc1ccc(-c2nn(-c3ccccc3)cc2/C=N/Nc2ccc3ccccc3n2)cc1OC`: the Potency entry was “inactive”. With `CCOc1cc(C(=O)O)ccc1OCCOc1ccccc1`, the Potency entry is “inactive”.

For `COc1ccc(C(=O)OCC(=O)c2c[nH]c3ccccc23)c(OC)c1`, the Potency entry was “inactive”. The figure for `COc1ccc(CC(N)c2csc(NC(=O)Nc3ccccc3C(C)(C)C)n2)cc1` (configuration not stated) is 39.8 µM (active). In the case of `CCOC(=O)c1ccc(N2C(=O)C=CC2=O)cc1` it was 39.8 µM (active). In the case of `CCC(NC(=O)Nc1nnc(C(F)(F)F)s1)(C(F)(F)F)C(F)(F)F` it was 31.6 µM (active); in that of `O=C(OCn1ncc(Cl)c(Cl)c1=O)c1ccccc1Cl`, 15.8 µM (active). For `Cn1cc(/C=N/NC(=O)c2cc3cc(Br)ccc3o2)c2ccccc21`, the Potency result was “inactive”. With `Cc1ccc(C(=O)CC(=O)c2ccccc2C)c(O)c1`, the Potency entry was “inactive”. In the case of `CC(=O)/C(C#N)=C1\NC(=O)C(Cc2ccccc2C)S1` (configuration not stated) it was “inactive”; in that of `CC(=O)n1cc(C(C[N+](=O)[O-])SCCN)c2ccccc21` (configuration not stated), 22.4 µM (active); in that of `Clc1ccc(/C=C/c2ncc3ccccn23)cc1`, “inactive”. In the case of `CC(=O)N/N=C/c1cc(C(C)(C)C)cc(/C=N/NC(C)=O)c1O` it was “inactive”; in that of `COC(=O)C1=CN(Cc2ccc(OC)c(OC)c2)C=C(C(=O)OC)C1c1cccc(OC)c1OC`, “inactive”. As to `Cc1ccc(-c2nc3n(n2)C(c2ccccc2C)C=C(c2ccc(Cl)cc2)N3)cc1` (configuration not stated), the Potency entry is “inactive”. Regarding `COc1ccc(-c2cc(Cl)cc3c(=O)c4ccccc4n(C)c23)cc1F`, the Potency result is “inactive”. The entry for `Cc1cc(-n2c(=O)c(C#N)cc3c(=O)n4ccccc4nc32)no1` is “inactive”; for `CC(=O)c1c(C)[nH]c(C(=O)COC(=O)COc2ccccc2F)c1C` it is “inactive”; for `Cn1sc2ccccc2c1=O` it is 28.2 µM (active). The entry for `CCCCC(=O)N/N=C/c1ccc(-c2ccc([N+](=O)[O-])cc2)o1` is “inactive”.

Turning to `O=C(c1ccc(Br)cc1)c1sc(N2CCOCC2)nc1-c1ccccc1`, the Potency entry is “inactive”. In the case of `COc1ccc(C2c3c(ncn(CCCO)c3=N)Oc3ccc4ccccc4c32)cc1` (configuration not stated), the Potency is 25.1 µM (active).

For `O=C(O)/C(=C\c1ccco1)NC(=O)c1ccco1`, the Potency result was “inactive”. Take `COc1cc(OC)c(-c2cc(C(=O)NCc3ccc(F)cc3)c3c(-c4ccccc4)[nH]nc3n2)cc1OC`: the Potency was 44.7 µM (active).

Take `O=C(O)c1ccc(Nc2nc(-c3ccccc3)c3ccccc3n2)cc1`: the Potency entry was “inactive”. The entry for `CCOc1cc(/C=C2/C(=O)ON=C2C)cc(Br)c1O` is “inactive”. Regarding `N=c1c(C(=O)NCC2CCCO2)cc2c(=O)n3ccccc3nc2n1CCCO` (configuration not stated), the Potency result was “inactive”. In the case of `CN(C)CCCN(C(=O)C1COc2ccccc2O1)c1nc2ccc(F)cc2s1` (configuration not stated), the Potency entry is “inactive”.

With `C=CCn1cccc(/C=C/C(=O)c2ccc(C(C)(C)C)cc2)c1=S`, the Potency was 35.5 µM (active). The entry for `CCOC(=O)c1c(C)[nH]c(C)c1C(=O)COC(=O)c1ccc(S(=O)(=O)C(F)F)cc1` is “inactive”; for `CCOc1ccc(NC(=O)/C(=C/Nc2ccccc2)C(C)=O)cc1` it is “inactive”. For `O=C(CCNC(=O)Cn1cnc2ccccc2c1=O)NCC1CCCO1` (configuration not stated), the Potency entry is “inactive”. With `Cc1ccc(Nc2nc(-c3ccncc3)cs2)cc1`, the Potency result was “inactive”. The figure for `C[C@@H]1CN([C@H](C)CO)S(=O)(=O)c2ccc(C#Cc3ccccc3F)cc2O[C@@H]1CN(C)C(=O)Cc1ccccc1` is 25.1 µM (active); for `CCc1noc(C)c1C(=O)NNC(=O)COc1ccc(Br)cc1` it is “inactive”. In the case of `O=C(CSc1nc(-c2ccc(F)cc2)[nH]c1-c1ccc(F)cc1)Nc1ccc2c(c1)OCCO2` it was 39.8 µM (active); in that of `CCCOC(=O)c1ccc(Oc2coc3c(CN(CC)CC)c(O)ccc3c2=O)cc1`, “inactive”; in that of `CC1=CC(=C(C#N)c2nc3ccccc3s2)C=C(C)N1c1ccc(F)cc1F`, “inactive”. Consider `Cc1cccc2cc(C#N)c(NCCNS(=O)(=O)c3ccccc3)nc12`, for which the Potency result is “inactive”. The entry for `Cc1cccn2c(=O)c3cc(C#N)/c(=N\C(=O)c4ccccc4)n(Cc4ccco4)c3nc12` is “inactive”; for `O=C(NCc1cccc(C(F)(F)F)c1)c1cccc2c1C(=O)c1ccc(N3CCC(Cc4ccccc4)CC3)cc1S2(=O)=O` it is “inactive”. In the case of `CCCN1C/C(=C/c2cccc([N+](=O)[O-])c2)C(=O)/C(=C/c2cccc([N+](=O)[O-])c2)C1` it was 4.47 µM (active).
